# In PMC7862700, “An all-to-all approach to the identification of sequence-specific readers for epigenetic DNA modifications on cytosine”:
# Experiments:
# Assay in all cases: DAPPL (digital affinity profiling via proximity ligation, sequencing); 10 mM Tris-HCl pH 7.5, 50 mM NaCl, 1 mM DTT, 4% glycerol, room temperature, 30 min; GST-TFs on glutathione beads, 16-mer random dsDNA library, 0.1% formaldehyde crosslink after washing; high values mean tight binding
# FEV = molecular target: T1, FEV (Homo sapiens, UniProt Q99581 1-238); settings: protein: recombinant; tags: N-terminal GST; dsDNA, one strand shown
# T1 sequence: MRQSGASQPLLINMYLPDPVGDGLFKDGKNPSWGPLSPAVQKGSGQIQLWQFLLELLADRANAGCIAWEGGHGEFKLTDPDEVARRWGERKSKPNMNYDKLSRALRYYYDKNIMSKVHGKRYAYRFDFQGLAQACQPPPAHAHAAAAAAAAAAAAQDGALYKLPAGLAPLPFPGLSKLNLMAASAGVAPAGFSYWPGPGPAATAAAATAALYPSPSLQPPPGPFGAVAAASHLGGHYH
# In short: (§1)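 Binding signal is given per hexamer as its read frequency for a factor divided by its frequency in the tag-only sample. GST-fused human transcription factors were expressed in yeast, captured on glutathione beads, barcoded with DNA and pooled with that sample, then incubated with 200 nmole of a 16-mer random double-stranded DNA library in Tris/NaCl/DTT/glycerol buffer for 30 min at room temperature. The pools were then washed, crosslinked, proximity-ligated, amplified by PCR and sequenced on an Illumina NextSeq500.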
# ETV5 = ETV5 (Homo sapiens, UniProt P41161 1-510); settings: protein: recombinant; tags: N-terminal GST; dsDNA, one strand shown
# ETV5, sequence (P41161 whole entry): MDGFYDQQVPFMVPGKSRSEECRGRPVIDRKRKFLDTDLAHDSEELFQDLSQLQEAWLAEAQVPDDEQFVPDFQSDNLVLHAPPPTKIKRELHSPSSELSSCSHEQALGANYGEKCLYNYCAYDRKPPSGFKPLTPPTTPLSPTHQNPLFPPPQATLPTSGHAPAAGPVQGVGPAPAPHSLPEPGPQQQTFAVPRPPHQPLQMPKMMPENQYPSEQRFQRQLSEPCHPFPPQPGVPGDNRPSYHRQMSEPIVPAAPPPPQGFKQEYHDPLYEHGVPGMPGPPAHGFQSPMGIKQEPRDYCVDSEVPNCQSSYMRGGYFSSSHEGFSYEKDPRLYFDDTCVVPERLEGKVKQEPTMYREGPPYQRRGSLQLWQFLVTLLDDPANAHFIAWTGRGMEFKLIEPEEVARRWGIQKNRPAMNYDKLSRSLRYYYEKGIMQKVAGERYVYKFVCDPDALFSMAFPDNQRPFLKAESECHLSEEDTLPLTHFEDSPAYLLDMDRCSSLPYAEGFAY
# In short: as §1
# HSF1 = HSF1 (Homo sapiens, UniProt Q00613 1-529); settings: protein: recombinant; tags: N-terminal GST; chain copies: 3; dsDNA, one strand shown
# HSF1, sequence (Q00613 whole entry): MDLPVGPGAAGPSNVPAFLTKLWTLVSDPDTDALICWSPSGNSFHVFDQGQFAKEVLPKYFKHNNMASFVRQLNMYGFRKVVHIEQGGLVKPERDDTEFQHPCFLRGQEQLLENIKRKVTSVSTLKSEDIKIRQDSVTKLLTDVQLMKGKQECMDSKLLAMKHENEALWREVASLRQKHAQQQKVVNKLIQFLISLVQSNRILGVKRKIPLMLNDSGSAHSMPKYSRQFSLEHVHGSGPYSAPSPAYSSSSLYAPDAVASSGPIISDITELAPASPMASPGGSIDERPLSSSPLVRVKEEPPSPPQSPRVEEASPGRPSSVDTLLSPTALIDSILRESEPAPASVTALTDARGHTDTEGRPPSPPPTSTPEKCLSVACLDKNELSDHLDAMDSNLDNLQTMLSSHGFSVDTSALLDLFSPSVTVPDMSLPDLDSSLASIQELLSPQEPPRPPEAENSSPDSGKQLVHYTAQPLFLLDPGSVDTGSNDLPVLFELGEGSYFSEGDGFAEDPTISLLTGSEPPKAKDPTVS
# In short: as §1
# SPIC = molecular target: T2, SPIC (Homo sapiens, UniProt Q8N5J4 1-248); settings: protein: recombinant; tags: N-terminal GST; dsDNA, one strand shown
# T2 sequence: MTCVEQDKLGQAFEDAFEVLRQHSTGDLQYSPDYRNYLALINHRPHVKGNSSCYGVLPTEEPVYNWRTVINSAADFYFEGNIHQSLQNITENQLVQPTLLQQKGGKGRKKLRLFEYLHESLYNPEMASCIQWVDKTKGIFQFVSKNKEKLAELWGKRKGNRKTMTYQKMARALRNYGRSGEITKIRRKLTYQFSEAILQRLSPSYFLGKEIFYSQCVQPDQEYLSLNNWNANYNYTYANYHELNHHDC
# In short: as §1
# ELF4 = ELF4 (Homo sapiens, UniProt Q99607 1-663); settings: protein: recombinant; tags: N-terminal GST; dsDNA, one strand shown
# ELF4, sequence (Q99607 whole entry): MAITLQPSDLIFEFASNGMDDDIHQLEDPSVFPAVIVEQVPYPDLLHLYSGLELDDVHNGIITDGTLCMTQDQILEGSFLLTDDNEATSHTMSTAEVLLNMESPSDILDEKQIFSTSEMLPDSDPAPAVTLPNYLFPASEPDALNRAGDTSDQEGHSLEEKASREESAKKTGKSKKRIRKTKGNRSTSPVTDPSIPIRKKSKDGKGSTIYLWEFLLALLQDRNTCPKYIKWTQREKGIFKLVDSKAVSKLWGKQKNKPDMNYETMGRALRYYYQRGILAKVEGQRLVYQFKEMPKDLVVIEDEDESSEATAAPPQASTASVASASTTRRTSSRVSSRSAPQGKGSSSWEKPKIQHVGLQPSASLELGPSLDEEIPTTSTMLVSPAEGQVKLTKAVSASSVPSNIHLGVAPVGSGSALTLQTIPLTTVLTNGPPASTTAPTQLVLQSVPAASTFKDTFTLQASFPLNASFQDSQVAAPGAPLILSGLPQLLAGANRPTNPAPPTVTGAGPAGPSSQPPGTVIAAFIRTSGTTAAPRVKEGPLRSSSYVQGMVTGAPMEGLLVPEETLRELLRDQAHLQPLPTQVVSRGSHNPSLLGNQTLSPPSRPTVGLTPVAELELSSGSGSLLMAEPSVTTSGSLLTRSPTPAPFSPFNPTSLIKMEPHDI
# In short: as §1
# ELK4 = molecular target: T3, ELK4 (Homo sapiens, UniProt P28324-2 1-405); settings: protein: recombinant; tags: N-terminal GST; dsDNA, one strand shown
# T3 sequence: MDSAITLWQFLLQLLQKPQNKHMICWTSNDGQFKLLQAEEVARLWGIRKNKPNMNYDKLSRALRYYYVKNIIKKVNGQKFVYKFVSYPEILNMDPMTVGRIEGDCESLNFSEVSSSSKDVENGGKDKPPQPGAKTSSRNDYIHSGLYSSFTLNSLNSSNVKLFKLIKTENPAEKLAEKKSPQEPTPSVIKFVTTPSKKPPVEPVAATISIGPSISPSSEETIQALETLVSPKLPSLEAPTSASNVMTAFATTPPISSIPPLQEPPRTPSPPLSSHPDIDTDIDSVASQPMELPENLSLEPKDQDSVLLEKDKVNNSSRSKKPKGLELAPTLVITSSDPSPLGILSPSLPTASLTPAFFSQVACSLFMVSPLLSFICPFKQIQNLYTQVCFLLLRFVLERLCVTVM
# In short: as §1
# ETV2 = molecular target: T4, ETV2 (Homo sapiens, UniProt O00321 1-342); settings: protein: recombinant; tags: N-terminal GST; dsDNA, one strand shown
# T4 sequence: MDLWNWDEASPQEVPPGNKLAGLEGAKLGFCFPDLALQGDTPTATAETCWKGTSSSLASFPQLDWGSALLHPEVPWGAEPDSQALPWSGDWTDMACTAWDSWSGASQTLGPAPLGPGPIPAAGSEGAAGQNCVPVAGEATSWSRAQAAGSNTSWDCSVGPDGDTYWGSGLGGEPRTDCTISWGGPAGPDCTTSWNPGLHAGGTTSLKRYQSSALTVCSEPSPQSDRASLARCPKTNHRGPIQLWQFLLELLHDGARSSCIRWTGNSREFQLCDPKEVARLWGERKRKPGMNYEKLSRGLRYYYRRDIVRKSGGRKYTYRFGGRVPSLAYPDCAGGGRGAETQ
# In short: as §1
# ELF3 = molecular target: T5, ELF3 (Homo sapiens, UniProt P78545 1-371); settings: protein: recombinant; tags: N-terminal GST; dsDNA, one strand shown
# T5 sequence: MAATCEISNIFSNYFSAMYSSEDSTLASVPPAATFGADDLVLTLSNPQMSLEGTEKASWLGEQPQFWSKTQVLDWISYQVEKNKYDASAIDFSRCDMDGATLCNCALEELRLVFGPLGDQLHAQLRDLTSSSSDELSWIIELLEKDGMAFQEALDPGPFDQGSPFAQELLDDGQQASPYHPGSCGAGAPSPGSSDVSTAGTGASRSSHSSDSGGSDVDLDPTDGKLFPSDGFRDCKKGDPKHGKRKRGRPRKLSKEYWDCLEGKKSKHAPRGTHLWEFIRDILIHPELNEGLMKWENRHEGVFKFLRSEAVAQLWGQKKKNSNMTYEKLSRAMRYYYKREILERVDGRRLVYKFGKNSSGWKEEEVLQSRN
# In short: as §1
# CRX = CRX (Homo sapiens, UniProt O43186 1-299); settings: protein: recombinant; tags: N-terminal GST; dsDNA, one strand shown
# CRX, sequence (O43186 whole entry): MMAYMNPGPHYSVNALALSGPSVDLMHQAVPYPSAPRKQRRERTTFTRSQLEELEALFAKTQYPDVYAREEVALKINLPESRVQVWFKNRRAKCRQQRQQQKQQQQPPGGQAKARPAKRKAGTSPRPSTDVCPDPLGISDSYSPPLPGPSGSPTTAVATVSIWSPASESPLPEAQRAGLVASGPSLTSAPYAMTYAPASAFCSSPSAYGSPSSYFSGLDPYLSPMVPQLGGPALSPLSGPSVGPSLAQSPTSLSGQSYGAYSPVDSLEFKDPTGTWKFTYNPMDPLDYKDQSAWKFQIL
# In short: as §1
# ETV1 = ETV1 (Homo sapiens, UniProt P50549 1-477); settings: protein: recombinant; tags: N-terminal GST; dsDNA, one strand shown
# ETV1, sequence (P50549 whole entry): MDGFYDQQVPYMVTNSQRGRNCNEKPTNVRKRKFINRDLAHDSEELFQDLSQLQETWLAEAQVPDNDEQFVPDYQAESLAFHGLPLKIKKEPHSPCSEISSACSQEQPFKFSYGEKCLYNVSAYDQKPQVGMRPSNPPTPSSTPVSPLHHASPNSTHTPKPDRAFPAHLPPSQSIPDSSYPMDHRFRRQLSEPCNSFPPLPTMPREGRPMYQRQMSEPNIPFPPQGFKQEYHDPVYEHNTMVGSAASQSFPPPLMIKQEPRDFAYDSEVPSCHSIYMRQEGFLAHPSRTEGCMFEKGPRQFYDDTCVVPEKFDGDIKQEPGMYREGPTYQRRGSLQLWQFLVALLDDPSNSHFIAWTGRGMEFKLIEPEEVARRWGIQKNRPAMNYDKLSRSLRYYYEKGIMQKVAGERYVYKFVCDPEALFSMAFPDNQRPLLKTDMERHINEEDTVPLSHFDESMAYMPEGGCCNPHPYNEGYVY
# In short: as §1
# ERF = molecular target: T6, ERF (Homo sapiens, UniProt P50548 1-548); settings: protein: recombinant; tags: N-terminal GST; dsDNA, one strand shown
# T6 sequence: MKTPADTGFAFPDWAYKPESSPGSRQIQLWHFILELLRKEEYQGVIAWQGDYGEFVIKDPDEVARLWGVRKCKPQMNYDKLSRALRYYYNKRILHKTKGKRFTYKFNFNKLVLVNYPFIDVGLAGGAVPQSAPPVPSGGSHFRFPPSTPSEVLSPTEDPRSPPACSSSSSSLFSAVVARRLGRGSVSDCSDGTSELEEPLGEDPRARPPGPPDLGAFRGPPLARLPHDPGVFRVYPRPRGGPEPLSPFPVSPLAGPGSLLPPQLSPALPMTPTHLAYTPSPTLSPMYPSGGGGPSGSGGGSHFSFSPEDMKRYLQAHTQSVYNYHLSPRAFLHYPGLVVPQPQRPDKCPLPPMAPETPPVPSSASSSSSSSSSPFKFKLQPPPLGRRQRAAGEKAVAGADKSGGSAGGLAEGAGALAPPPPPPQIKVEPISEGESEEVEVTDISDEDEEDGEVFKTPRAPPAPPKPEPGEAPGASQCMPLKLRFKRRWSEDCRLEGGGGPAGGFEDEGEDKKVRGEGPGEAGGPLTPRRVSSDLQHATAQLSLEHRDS
# In short: as §1
# ETV3L = molecular target: T7, ETV3L (Homo sapiens, UniProt Q6ZN32 1-361); settings: protein: recombinant; tags: N-terminal GST; dsDNA, one strand shown
# T7 sequence: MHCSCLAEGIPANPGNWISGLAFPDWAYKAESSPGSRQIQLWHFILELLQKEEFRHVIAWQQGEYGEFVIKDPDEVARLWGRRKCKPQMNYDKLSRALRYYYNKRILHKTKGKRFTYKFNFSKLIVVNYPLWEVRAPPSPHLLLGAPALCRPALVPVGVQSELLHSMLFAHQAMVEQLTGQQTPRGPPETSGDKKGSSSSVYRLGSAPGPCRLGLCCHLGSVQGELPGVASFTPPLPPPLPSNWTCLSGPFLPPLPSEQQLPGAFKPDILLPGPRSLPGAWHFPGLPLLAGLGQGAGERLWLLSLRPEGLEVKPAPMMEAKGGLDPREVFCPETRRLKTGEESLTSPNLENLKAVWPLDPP
# In short: as §1
# ETS2 = molecular target: T8, ETS2 (Homo sapiens, UniProt P15036 1-469); settings: protein: recombinant; tags: N-terminal GST; dsDNA, one strand shown
# T8 sequence: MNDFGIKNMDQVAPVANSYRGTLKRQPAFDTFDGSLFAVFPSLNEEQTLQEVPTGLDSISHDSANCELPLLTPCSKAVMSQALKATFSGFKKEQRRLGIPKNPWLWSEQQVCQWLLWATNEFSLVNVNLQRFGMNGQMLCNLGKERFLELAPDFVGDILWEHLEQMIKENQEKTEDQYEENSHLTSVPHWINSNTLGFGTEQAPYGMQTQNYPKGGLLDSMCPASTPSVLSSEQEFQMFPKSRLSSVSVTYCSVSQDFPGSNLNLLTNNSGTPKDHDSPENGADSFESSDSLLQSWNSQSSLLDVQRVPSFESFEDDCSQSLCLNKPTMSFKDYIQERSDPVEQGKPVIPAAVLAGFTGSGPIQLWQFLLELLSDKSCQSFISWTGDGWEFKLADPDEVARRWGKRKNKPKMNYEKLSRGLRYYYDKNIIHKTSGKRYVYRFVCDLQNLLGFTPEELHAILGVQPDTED
# In short: as §1
# SPDEF = molecular target: T9, SPDEF (Homo sapiens, UniProt O95238 1-335); settings: protein: recombinant; tags: N-terminal GST; dsDNA, one strand shown
# T9 sequence: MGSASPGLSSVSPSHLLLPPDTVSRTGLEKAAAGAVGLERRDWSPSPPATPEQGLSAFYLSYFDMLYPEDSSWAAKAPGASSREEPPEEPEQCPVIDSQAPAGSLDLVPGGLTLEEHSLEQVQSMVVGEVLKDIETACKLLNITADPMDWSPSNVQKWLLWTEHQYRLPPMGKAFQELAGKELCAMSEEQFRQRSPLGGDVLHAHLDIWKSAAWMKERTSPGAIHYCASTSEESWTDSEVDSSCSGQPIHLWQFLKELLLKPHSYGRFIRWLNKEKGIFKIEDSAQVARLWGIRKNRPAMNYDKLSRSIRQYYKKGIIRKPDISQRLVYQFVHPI
# In short: as §1
# ETV7 = molecular target: T10, ETV7 (Homo sapiens, UniProt Q9Y603 1-341); settings: protein: recombinant; tags: N-terminal GST; dsDNA, one strand shown
# T10 sequence: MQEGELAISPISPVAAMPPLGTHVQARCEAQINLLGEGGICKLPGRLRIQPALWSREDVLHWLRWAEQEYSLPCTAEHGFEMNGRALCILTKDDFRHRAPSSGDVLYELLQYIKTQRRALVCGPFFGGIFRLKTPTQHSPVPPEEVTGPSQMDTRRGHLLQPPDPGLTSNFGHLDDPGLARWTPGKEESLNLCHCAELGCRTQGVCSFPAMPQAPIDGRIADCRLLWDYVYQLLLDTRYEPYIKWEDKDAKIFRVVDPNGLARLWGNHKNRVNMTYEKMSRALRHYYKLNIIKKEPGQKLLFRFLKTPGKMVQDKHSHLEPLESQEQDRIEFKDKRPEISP
# In short: as §1
# ELF5 = molecular target: T11, ELF5 (Homo sapiens, UniProt Q9UKW6-2 1-255); settings: protein: recombinant; tags: N-terminal GST; dsDNA, one strand shown
# T11 sequence: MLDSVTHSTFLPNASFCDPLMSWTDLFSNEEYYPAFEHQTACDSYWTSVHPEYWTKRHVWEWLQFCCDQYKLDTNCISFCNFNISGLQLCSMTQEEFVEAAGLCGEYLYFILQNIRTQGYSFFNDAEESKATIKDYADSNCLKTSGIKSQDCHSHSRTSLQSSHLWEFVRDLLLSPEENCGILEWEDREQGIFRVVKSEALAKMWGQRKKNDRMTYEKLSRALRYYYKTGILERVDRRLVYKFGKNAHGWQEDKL
# In short: as §1
# ETV3 = molecular target: T12, ETV3 (Homo sapiens, UniProt P41162-2 1-143); settings: protein: recombinant; tags: N-terminal GST; dsDNA, one strand shown
# T12 sequence: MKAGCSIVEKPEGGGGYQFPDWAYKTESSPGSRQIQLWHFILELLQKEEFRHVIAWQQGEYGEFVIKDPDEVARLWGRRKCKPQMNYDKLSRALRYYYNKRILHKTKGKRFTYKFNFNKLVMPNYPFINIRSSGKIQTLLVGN
# In short: as §1
# ETV6 = ETV6 (Homo sapiens, UniProt P41212 1-452); settings: protein: recombinant; tags: N-terminal GST; dsDNA, one strand shown
# ETV6, sequence (P41212 whole entry): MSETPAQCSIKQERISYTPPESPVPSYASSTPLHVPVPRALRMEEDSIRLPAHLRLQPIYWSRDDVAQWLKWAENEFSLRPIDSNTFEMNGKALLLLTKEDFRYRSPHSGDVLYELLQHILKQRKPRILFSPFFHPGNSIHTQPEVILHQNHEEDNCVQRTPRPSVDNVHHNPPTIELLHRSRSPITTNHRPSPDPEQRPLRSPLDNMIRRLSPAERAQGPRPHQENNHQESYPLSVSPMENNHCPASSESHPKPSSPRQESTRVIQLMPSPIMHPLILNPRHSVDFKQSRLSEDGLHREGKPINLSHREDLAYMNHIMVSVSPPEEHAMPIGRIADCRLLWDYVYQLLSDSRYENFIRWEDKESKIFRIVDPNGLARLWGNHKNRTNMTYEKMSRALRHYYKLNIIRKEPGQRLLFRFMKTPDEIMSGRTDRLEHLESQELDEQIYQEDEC
# In short: as §1
sequence,measurement,setting,value
TATGGA,binding signal,FEV,"1.05 fold enrichment (6-mer frequency, TF over GST control)"
same,binding signal,ETV5,"1.12 fold enrichment (6-mer frequency, TF over GST control)"
same,binding signal,HSF1,"1.33 fold enrichment (6-mer frequency, TF over GST control)"
same,binding signal,SPIC,"1.14 fold enrichment (6-mer frequency, TF over GST control)"
same,binding signal,ELF4,"1.07 fold enrichment (6-mer frequency, TF over GST control)"
same,binding signal,ELK4,"1 fold enrichment (6-mer frequency, TF over GST control)"
same,binding signal,ETV2,"1.25 fold enrichment (6-mer frequency, TF over GST control)"
same,binding signal,ELF3,"1.15 fold enrichment (6-mer frequency, TF over GST control)"
same,binding signal,CRX,"1.4 fold enrichment (6-mer frequency, TF over GST control)"
same,binding signal,ETV1,"1.12 fold enrichment (6-mer frequency, TF over GST control)"
same,binding signal,ERF,"1.16 fold enrichment (6-mer frequency, TF over GST control)"
same,binding signal,ETV3L,"1.13 fold enrichment (6-mer frequency, TF over GST control)"
same,binding signal,ETS2,"1.12 fold enrichment (6-mer frequency, TF over GST control)"
same,binding signal,SPDEF,"1.18 fold enrichment (6-mer frequency, TF over GST control)"
same,binding signal,ETV7,"1.26 fold enrichment (6-mer frequency, TF over GST control)"
same,binding signal,ELF5,"1.08 fold enrichment (6-mer frequency, TF over GST control)"
same,binding signal,ETV3,"1.22 fold enrichment (6-mer frequency, TF over GST control)"
same,binding signal,ETV6,"1.05 fold enrichment (6-mer frequency, TF over GST control)"
